Assay results as given in PubChem BioAssay AID977624 (Broad Institute, 2014).
Fewer than 10 of roughly 1,800 compounds were called active. Roughly 44% stayed inconclusive and do not appear here.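 Rule for the calls: active = compound lowering the normal-ribosome reporter at least twice as much as the humanized-ribosome reporter, growth loss under a set limit; inconclusive = no clear call, values can overlap the other calls; inactive = the rest.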 A selection follows.

Test: wild-type E. coli growth inhibition versus h34 humanized strain – h34 mutant RFP, wild-type GFP, cherry-pick, dose response (AID 977624)
Details: fluorescence, 24 h; series mostly up to 50 µM

outcome, inactive:
Cc1cccc(OCCC(=O)Nc2ccc(F)c(F)c2)c1
CCN(CC(=O)Nc1cccc(C#N)c1)CC(=O)Nc1cccc(OC)c1
C=C(C)Cn1c(=O)c2c(nc3n2CC(C)CN3Cc2ccccc2)n(C)c1=O (stereo not drawn)
O=S1(=O)N[C@H](Cc2ccccc2)COc2cccc(N3CCC[C@H]3CO)c21
Cc1ccccc1-n1ncc2c1CC(C)(C)CC2NC(=O)CCN1Cc2ccccc2C1=O (stereo not drawn)
O=C(Nc1ccc2c(c1)OCO2)c1cccc(S(=O)(=O)N2CCCC2)c1
CCOc1ccccc1NC(=O)c1ccc2ccccc2c1
CC(=O)c1c(C)nn(CC(O)COc2ccc3c(c2)CCC3)c1C (stereo not drawn)
Cn1nc(C(C)(C)C)c([N+](=O)[O-])c1C(=O)Nc1ccc(Br)cc1
COc1ccccc1C(=O)COC(=O)c1cccs1
Nc1nc(Nc2ccccc2F)nc(N2CCOCC2)c1[N+](=O)[O-]
O=C(c1cc(S(=O)(=O)N2CCOCC2)ccc1Cl)N1CCc2ccccc2C1
CSc1nc2nc3c(cc2c(=O)n1-c1ccccc1C)CCCC3
Cc1cc([N+](=O)[O-])nn1CC(=O)Nc1cc(F)ccc1F
Nc1ccccc1Sc1ccc(C(F)(F)F)cc1[N+](=O)[O-]
Cc1noc(C)c1COc1cccc(C(=O)N2CCc3ccccc32)c1
CCCc1nc2oc3c(NCCCN(C)C)ncnc3c2c2c1CCCC2
O=C(c1ccc2c(c1)CCN2S(=O)(=O)c1ccccc1)N1CCN(c2ccccc2)CC1
O=C(O)c1ccc(-c2nc(-c3ccccc3)cs2)cc1
CCc1ccc2nc(N(CCCN(C)C)C(=O)c3ccc4c(c3)OCCO4)sc2c1
Nc1ncncc1-c1ccc(Cl)cc1
CC(=O)Nc1ccc(S(=O)(=O)Nc2cccc(-c3nc4cc(C)ccc4o3)c2)cc1
OCCN(Cc1ccccc1)Cc1ccc(F)c(F)c1
COC(=O)c1ccccc1NC(=O)c1ccc2c(c1)CC(C)O2 (stereo not drawn)
O=C(CN1CCCCC1)Nc1ccccc1-c1ccccc1
Cc1cc(C(=O)OCC(=O)Nc2cccc(S(N)(=O)=O)c2)c2ccccc2n1
COc1cccc(S(=O)(=O)N2CCCCN3[C@H](CO)[C@H](c4ccc(C#CC(C)C)cc4)[C@@H]3C2)c1
Cc1sc(NC(=O)CN2CCOCC2)nc1-c1ccc2c(c1)CCN2S(=O)(=O)c1ccccc1
Cc1ccc2nc(SCC(=O)c3ccc4c(c3)NC(=O)CO4)[nH]c2c1
COc1cccc(NC(=O)CN(C)CC(=O)Nc2ccc(Br)cc2)c1
COc1ccc(S(=O)(=O)N(C)C)cc1NC(=O)c1ccc2c(c1)NC(=O)C(C)S2 (stereo not drawn)
COc1cc(-c2cc3nc(NCCc4ccncc4)ccn3n2)cc(OC)c1OC
N#Cc1ccc(OCC(=O)N2CCN(S(=O)(=O)c3ccc(Cl)s3)CC2)cc1
Cc1ccc(NC(=O)c2ccc([N+](=O)[O-])o2)c(C)c1
COc1ccc(Cn2c(=O)c3[nH]cnc3n(-c3ccc(C)cc3)c2=O)cc1
S=C1SCN(Cc2cccnc2)CN1Cc1ccccc1
CCOc1ccc(CCNC(=O)CCn2ccc3cc(S(=O)(=O)N4CCCC4)ccc32)cc1
O=C(c1ccc(N2CCCCC2)c([N+](=O)[O-])c1)N1CCN(c2ccccn2)CC1
CN(C(=O)COc1ccccc1C(=O)NCCOc1ccccc1)c1ccccc1
CN(C(=O)c1ccc(F)cc1)c1ccc(OCC(=O)Nc2ccccc2C(=O)O)cc1
CC(CCC(=O)O)C1CC[C@@]2(C)C3C(=O)CC4C(C)(C)C(O)CC[C@]4(C)C3C(=O)C[C@]12C (stereo partly drawn)
CCOc1ccc2nc(SCC(=O)Nc3cccc(S(=O)(=O)NC4=NCCCCC4)c3)[nH]c2c1
COc1ccc(-c2nnc(COc3ccc(Br)cc3C)o2)cc1
Cc1cccc(C)c1-n1nnnc1C1(C)CCC(=O)N1Cc1cccs1 (stereo not drawn)
CCCC(=O)Nc1sc2c(c1C(=O)Nc1ccccn1)CCCC2
COc1ccc(NC(=O)c2cccs2)cc1C(=O)N1CCN(c2ccccc2)CC1
CC(C)Nc1nnc(SCC(=O)Nc2sccc2C#N)s1
COc1cc(NC(=O)c2ccc(Cl)cc2)c(OC)cc1NC(=O)CN1CCCCC1
CN(C)CCCN(C(=O)COc1ccc(Cl)cc1)c1nc2ccc(F)cc2s1
Cc1cccc(CSCC(=O)N2CCN(S(=O)(=O)c3ccccc3C#N)CC2)c1
COc1cc(OC)cc(C(=O)Nc2ccc(C(=O)Nc3ccccc3OC)cc2)c1
CC(C)Oc1ccc(C(=O)Nc2cccc3cccnc23)cc1
CC(C)CC#Cc1ccc2c(c1)O[C@@H](CN(C)Cc1ccccn1)[C@H](C)CN([C@H](C)CO)S2(=O)=O
CCCC(=O)Nc1cccc(C(=O)Nc2ccccc2OCC)c1
CC(C)(Nc1ccccc1)C(=O)c1ccccc1
COC(=O)c1ccccc1OCCOCCOc1cccc2ccc(C)nc12
Nc1ccccc1Nc1ccc([N+](=O)[O-])cc1[N+](=O)[O-]
Cc1ccccc1CSc1nnc(-c2ccncc2)o1
O=C(CCNc1cccc(Cl)c1)c1cccs1
C[C@@H]1CCCCO[C@@H](CN(C)C)[C@@H](C)CN([C@H](C)CO)C(=O)c2cc(NC(=O)Nc3cccc4ccccc34)ccc2O1
Cc1ccc(C2NC(c3ccc(C)cc3)C(C)C(=O)C2C)cc1 (stereo not drawn)
Cc1ccc(-c2c[n+](CC(=O)OCc3ccccc3)c3n2CCC3)cc1
Cc1noc(C)c1NC(=O)Nc1ccc2c(c1)C(=O)N([C@@H](C)CO)C[C@H](C)[C@H](CN(C)C(=O)Nc1ccc3c(c1)OCO3)OCCCC[C@H](C)O2
COc1ccc(-c2cc(C(=O)N(C)CCc3ccc(OC)c(OC)c3)c3ccccc3n2)cc1
c1ccc(Sc2ncnc3ccccc23)cc1
Cc1nc(SCC(=O)Nc2ccc3c(c2)OCCO3)nc(C)c1C
CCCN(Cc1ccco1)S(=O)(=O)c1ccc(OC)c(OC)c1
CCOC(=O)c1cc(C)nc(N2CCCCC2)c1C#N
Cn1cc(CN2CCCC(C(=O)c3cccs3)C2)c(-c2cccc(Cl)c2)n1 (stereo not drawn)
Nc1nc(-c2cc(-c3ccccc3)no2)cs1
Cc1cccc(C(=O)NCC(=O)NCCSc2ccc(Br)cc2)c1
N#CCC(=O)Nc1ccc(C(=O)OCC(=O)Nc2ccc3ccccc3c2)cc1
CCOc1cc(/C=C(\CC(=O)O)c2nc3ccccc3s2)ccc1OC
COc1ccc(-c2nc3ccc(Cl)cn3c2Cc2cccc(F)c2)cc1OC
COC(=O)c1sccc1NC(=O)Cn1nnc(-c2ccccc2C)n1
CCOc1ccc2nc(NC(=O)CSc3nc(SC)ns3)sc2c1
O=C1CN(C(=O)c2ccc(Cl)c(S(=O)(=O)N3CCc4ccccc43)c2)c2ccccc2N1
COc1ccccc1C1CCN(C(=O)c2ccco2)CC1
Cc1ccccc1SCC(=O)OCC(=O)Nc1sccc1C(N)=O
COc1ccc(-c2csc3ncn(-c4ccc(C)cc4)c(=O)c23)cc1OC
O=C(COC(=O)C12CC3CC(CC(O)(C3)C1)C2)NCCc1ccc(Cl)cc1
CCCc1c(C(=O)Nc2ccc(OC)cc2)cnn1-c1ccccc1
C=CCn1c(SCC(=O)Nc2ccc3c(c2)OCCO3)nnc1-c1ccco1
C[C@@H]1CCCCO[C@H](CN(C)C(=O)CCCN(C)C)[C@@H](C)CN([C@@H](C)CO)C(=O)c2cc(NC(=O)Nc3cccc4ccccc34)ccc2O1
CCn1nc(Cc2cccc3ccccc23)c(C#N)c1N
O=S(=O)(NCC1CCCO1)c1ccc(-c2ccc(Cl)cc2)cc1 (stereo not drawn)
Cc1ccccc1COc1ccc(-c2nn[nH]n2)cc1
CCc1ccc2[nH]c(C(=O)Nc3ccc4c(c3)OCO4)cc2c1
COc1ccc(Cl)cc1NC(=O)C1Cc2ccccc2CN1S(C)(=O)=O (stereo not drawn)
CC(C)(C)c1ccc(-c2noc(CCC(=O)NCc3ccco3)n2)cc1
CN(Cc1nnc(-c2ccc(F)cc2)o1)c1ccccc1
Cc1ccc(Cn2cnc3ccccc32)cc1
O=C(CSc1ccc(-c2cccnc2)nn1)N1CCCc2ccccc21
O=C1c2ccccc2C(c2nnnn2C2CCCCC2)N1CCc1ccc(O)cc1 (stereo not drawn)
CCOC(=O)C1CCCN(Cc2c(Cl)cccc2Cl)C1 (stereo not drawn)
CCOc1ccc2nc(SCC(=O)Nc3nonc3C)[nH]c2c1
CCCCCc1nnc(NC(=O)C2COc3ccccc3O2)s1 (stereo not drawn)
O=C(Cc1cccc(NC(=O)C2CCCN(C(=O)CCc3ccccc3)C2)c1)Nc1cccc(C(=O)N2CCCCC2)c1 (stereo not drawn)
CCN(CC)CCn1c(SCC(=O)Nc2cccc(OC)c2)nc2c(sc3ccccc32)c1=O
COc1ccccc1CCNC(=O)c1cccc(NC(=O)CC2SC(N3CCCCC3)=NC2=O)c1 (stereo not drawn)
Cc1cc(C(=O)COC(=O)CNC(=O)c2ccccc2)c(C)n1CC1CCCO1 (stereo not drawn)
COc1ccc(NC(=O)c2cccc(Oc3ccc([N+](=O)[O-])cc3Cl)c2)cc1
Cc1ccc(S(=O)(=O)Nc2ccc3c(c2)C(=O)N([C@@H](C)CO)C[C@@H](C)[C@H](CN(C)C(=O)c2ccccc2)OCCCC[C@@H](C)O3)cc1
